# Compounds with a hit are over-represented: about 2.4% of the library has one in this group of screens.
# D2 ag-1 = HTS Assay for Allosteric Agonists of the Human D2 Dopamine Receptor: Primary Screen for Agonists. activation, % at 2 µM. D(2) dopamine receptor (Homo sapiens), P14416. 340,000 compounds, 0.53% hits. HEK293 T-REx D2 cells, calcium flux agonist mode;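 active = activation over 3 SD above normal in the single-dose calcium agonist read, cut at about 30% in these data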; also: 0% is about no effect
# Target sequence (P14416 whole entry, looked up): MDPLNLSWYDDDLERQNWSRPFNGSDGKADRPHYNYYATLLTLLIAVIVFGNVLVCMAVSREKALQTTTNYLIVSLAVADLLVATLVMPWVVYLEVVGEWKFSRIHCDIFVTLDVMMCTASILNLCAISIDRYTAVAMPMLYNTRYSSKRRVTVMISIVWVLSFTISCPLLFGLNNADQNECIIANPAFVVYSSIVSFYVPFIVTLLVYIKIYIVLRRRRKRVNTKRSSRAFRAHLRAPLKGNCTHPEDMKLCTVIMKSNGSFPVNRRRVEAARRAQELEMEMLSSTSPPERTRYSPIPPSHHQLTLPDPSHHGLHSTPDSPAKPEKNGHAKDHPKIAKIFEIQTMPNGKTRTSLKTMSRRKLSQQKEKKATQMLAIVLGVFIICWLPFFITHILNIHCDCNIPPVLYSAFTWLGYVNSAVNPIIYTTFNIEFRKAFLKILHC
#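 Tetracycline-induced HEK293 Trex cells with D2 receptor force-coupled to calcium signaling, plated overnight at 30 C and loaded with no-wash calcium dye. Calcium flux read kinetically for 180 s after compound addition; responses flag agonists.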
# B2AR arrestin = qHTS assay of beta-arrestin-biased ligands of beta2-adrenergic receptor | Beta-2 adrenergic receptor (Homo sapiens), P07550 | beta-arrestin recruitment to beta2AR, cell-based reporter | Potency, µM (titrated, usually from 46.1 µM), for the others: at the top dose activation, most hits filed as activators | 330,000 compounds, 0.02% hits; active = well fitted activation curve with a large enough effect; inconclusive = small, poorly fitted or top-dose-only effect;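 also: potency is read from the fitted curve at half-maximal effect; 0% = DMSO controls and full agonism = EC100 isoproterenol or metaproterenol; nearly all actives have a fitted effect of over 65% in size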
# D2 PAM-1 = HTS Assay for Positive Allosteric Modulators of the Human D2 Dopamine Receptor: Primary Screen for Potentiators; D(2) dopamine receptor (Homo sapiens), P14416; potentiation, % at 10 µM; AID 485347, 2010; 340,000 compounds, 0.34% hits; HEK293 T-REx D2, calcium flux, EC20 dopamine potentiation;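 active = potentiation over 3 SD above the plate norm, cut at about 30% in these data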; also: 0% is about no effect
#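 Tetracycline-induced HEK293 T-REx cells force-coupled to calcium signalling expressed D2; compounds were pin-added after a 10 s baseline, read kinetically 180 s, then an EC20 dopamine challenge followed with a further 180 s calcium read.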
# D2 ag-2 = Beta-Arrestin HTS for Positive Allosteric Modulators of the Human D2 Dopamine Receptor: Agonists. AID 624465, 2012. activation, % (no concentration beside the values). 360,000 compounds, 0.084% hits. DiscoveRx PathHunter D2 beta-arrestin, luminescence, 90 min; 100% = 57 uM dopamine signal. D(2) dopamine receptor (Homo sapiens), P14416; in the data active = activation above about 40%; inconclusive = between about 15% and that limit
#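 DiscoveRx PathHunter D2 beta-arrestin cells (2,100/well) attached overnight, then compound-stimulated 90 min at 37 C in HBSS/10 mM HEPES/0.1% Tween-20 buffer; beta-galactosidase complementation read by luminescence after 1 h at ambient temperature. Dopamine 57 uM final (EC100) as control.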
# D2 antag = HTS Assay for Allosteric Antagonists of the Human D2 Dopamine Receptor: Primary Screen for Antagonists; 340,000 compounds, 2% hits; HEK293 TREx D2 cells, calcium flux, dopamine EC80; inhibition, % at 10 µM; in the data active = inhibition above about 30%; inactive = below that, where a call was filed; also: 0% is about no effect
#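 Compounds are added to dye-loaded, induced HEK293 T-REx cells coupled to calcium release via D2; after a 3 min kinetic read an EC80 dopamine stimulus is given and fluorescence is recorded for 3 more min.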
# D2 PAM-2 = Beta-Arrestin HTS for Positive Allosteric Modulators of the Human D2 Dopamine Receptor: Potentiators; AID 624464, 2012; D(2) dopamine receptor (Homo sapiens), P14416; 360,000 compounds, 0.23% hits; potentiation, % (no concentration beside the values); DiscoveRx D2 beta-arrestin cells, luminescence, 90 min; 100% = 57 uM dopamine signal; in the data active = potentiation above about 50%; inconclusive = mostly about 30% to 49%
#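 D2 cells co-treated with compound plus 50 nM dopamine (EC20) for 90 min at 37 deg C to detect potentiation. Beta-arrestin recruitment was read as enzyme-fragment luminescence after 1 h at ambient temperature. Full response was set by 57 uM dopamine.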
# An asterisk follows results filed as active; ? = inconclusive; . = no result shown.
SMILES,D2 ag-1,B2AR arrestin,D2 PAM-1,D2 ag-2,D2 antag,D2 PAM-2
CC(=O)CC(c1ccccc1)S(=O)(=O)c1ccc([N+](=O)[O-])cc1 (centres undefined),0.5,-1.2%,-6.4,-5.9,70.3*,-5.3
c1ccc(-c2n[nH]c(-c3ccccc3)c2-c2nc3ccccc3[nH]2)cc1,-0.8,-0.4%,2.4,-6.4,-13.6,-12.3
O=S(=O)(c1ccc(F)cc1)N1CCC(N2CCCCCC2)CC1,14.1,0.2%,-8.0,-2.0,42.0*,-13.5
Cc1ccc(C(C)C)c(OCC(O)CN2CCN(c3ccccc3F)CC2)c1 (centres undefined),.,.,-15.1,.,.,.
CC(C)OCCCNC(=O)c1ccc(CN2CCc3ccccc3C2)cc1,-0.4,-0.5%,-21.3,-5.9,44.1*,-25.4
Nc1nnc(-c2ccccc2F)s1,1.0,-0.1%,10.9,-2.2,44.9*,-5.0
CCCCn1c(N)c(N(CCC(C)C)C(=O)C2CC(=O)N(c3ccc4c(c3)OCCO4)C2)c(=O)[nH]c1=O (centres undefined),-0.3,-0.4%,-3.2,-7.5,-9.3,-4.0
CN1CCc2ccccc2Cc2[nH]c3ccccc3c2CC1,0.8,0.0%,-18.3,-2.0,72.0*,-31.1
C/C(=N/NC(=O)c1ccc(Br)o1)c1cccc(NC(=O)c2ccc(C)o2)c1,-1.7,0.5%,7.0,-4.2,-0.4,-4.3
Cc1cc(N2CCCCC2)nc(NCc2ccccc2)n1,27.0,-0.2%,9.5,-2.7,-18.8,-20.6
CCOC(=O)NC(=O)/C(N=Nc1cccc(C(F)(F)F)c1)=C(\C)O,-1.1,-0.1%,3.5,0.2,-9.4,-2.1
CC[n+]1c(/C=C2\Sc3ccccc3N2C)ccc2cccc(C)c21,22.8,-0.1%,-0.1,-5.8,-5.5,-17.4
C=CCNC(=O)NC(=O)COC(=O)CNS(=O)(=O)c1ccc(F)c(F)c1F,-0.5,0.5%,0.5,-6.6,10.3,6.7
CCn1nc(C)c(CNC(=O)Nc2ccccc2C(=O)OC)c1C,2.0,0.8%,4.7,-1.9,-7.0,-4.0
O=C(COC(=O)c1ccc(O)cc1)Nc1ccccc1[N+](=O)[O-],1.7,2.6%,-3.1,9.4,38.5*,-40.9
CC(Sc1ccsc1[N+](=O)[O-])C(=O)NCc1ccccc1 (centres undefined),1.3,-0.5%,-3.2,.,-4.3,.
CCOc1ccc(N2CC(C(=O)N3CCCc4ccccc43)CC2=O)cc1 (centres undefined),-2.5,2.5%,.,0.5,55.8*,1.6
Cc1cccc(CCN=c2c([N+](=O)[O-])nn(-c3ccccc3)n2O)c1,-0.4,-0.1%,-0.8,13.5,-9.0,5.7
COc1ccc(F)cc1C(=O)C1CCCN(Cc2ccc(Sc3nncn3C)o2)C1 (centres undefined),1.1,0.0%,-17.6,-3.7,30.9*,-3.0
CCc1nn(CC(=O)NCCCN2CCc3ccccc3C2)c(=O)c2cc3sccc3n12,-1.0,0.3%,-28.8,-5.6,79.1*,-7.9
COCCN(C(=O)C1=COCCO1)c1c(N)n(Cc2ccccc2)c(=O)[nH]c1=O,-0.9,-0.2%,0.8,-0.4,6.1,-7.7
O=C(O)CN=C1CC(c2ccccc2)CC(=O)/C1=C(/O)CCCN1C(=O)c2ccccc2C1=O (centres undefined),0.5,0.0%,30.6*,-1.7,-5.7,0.6
COc1cc(=O)[nH]c(SCc2c(F)c(F)c(F)c(F)c2F)n1,-0.6,-0.3%,95.2*,2.5,-1.2,-4.6
O=C(O)c1cccn1Cc1ccccc1F,1.4,-0.6%,-7.2,-1.0,-0.3,-5.4
COc1ccccc1CN1CC(C(=O)NCc2cccc(Cl)c2)CCC1=O (centres undefined),0.0,-0.7%,-10.3,-3.4,36.1*,-5.8
SMILES,D2 ag-1,B2AR arrestin,D2 PAM-1,D2 ag-2,D2 antag,D2 PAM-2
O=C(/C=C/c1ccccc1)N(c1ccccn1)C1CCCCC1,33.9*,-0.2%,-8.5,12.8,20.7,7.7
CC1C/C(=N/O)C(C)CN1 (centres undefined),1.7,-0.7%,31.0*,1.7,6.3,9.4
CCN(CC)c1ccc2cc(-c3nnc(-c4ccccc4)o3)c(=O)oc2c1,115.6*,0.4%,-7.1,-1.0,37.9*,-2.2
O=C(c1ccco1)N1CCN(Cc2cn[nH]c2-c2ccc(F)cc2F)CC1,28.0,-0.2%,-5.0,3.9,-19.5,4.4
Cc1ccc2c(C)nc(SC(C(=O)c3ccccc3)c3ccccc3)nc2c1 (centres undefined),0.9,-0.5%,-1.3,0.9,-6.8,3.6
Cc1nonc1CC(=O)NC1CC(C)(C)Cc2c1cnn2-c1ccc(F)cc1 (centres undefined),0.1,0.0%,-3.4,0.0,10.0,5.4
CCn1cc(C(=O)O)c(=O)c2cc(F)c(N/N=C/c3ccccc3[N+](=O)[O-])cc21,7.1,-0.3%,-21.5,1.5,30.0*,-2.0
CSCCC(NC(=O)c1ccc(Cl)cc1)C(=O)OCC(=O)c1ccc[nH]1 (centres undefined),-1.6,0.1%,-8.7,-2.9,-1.4,-26.3
O=C(Cn1c(NCCCO)nc2ccccc21)c1ccc([N+](=O)[O-])cc1,-0.2,-1.2%,-1.6,-1.2,6.8,1.8
N#Cc1ccccc1COC(=O)c1ccc2c(c1)OCCO2,0.5,-0.2%,-4.1,4.1,30.7*,-20.8
CC1=C(C(=O)OCCOc2ccccc2)C(c2coc3ccccc3c2=O)C2=C(CCCC2=O)N1 (centres undefined),0.6,-0.2%,43.0*,-0.8,-21.4,-3.3
COc1ccccc1N1CCN(C(=O)c2oc3cc(C)cc(C)c3c2C)CC1,0.4,0.4%,-1.5,0.1,-14.2,1.6
Cc1nc(NC(=O)CN2CCCCC2)sc1C(=O)N(C)C,-0.2,-0.1%,3.0,-0.9,7.0,-0.6
O=C(c1cccs1)N(Cc1ccc(F)cc1)C1CCS(=O)(=O)C1 (centres undefined),0.6,-0.3%,12.6,-4.2,-3.3,-3.6
CCOC(=O)C(C)(C)Sc1nc2c(cnn2-c2ccc(C)cc2)c(=O)[nH]1,-1.4,-0.7%,-11.3,-0.6,47.8*,1.4

# Compound activity as filed in PubChem BioAssay.
